Source: PubChem
Many of the other results were omitted from the sample, so hits are more common in it than they were.
PINK1 modulator: PINK1 expression modulation. PINK1 immunofluorescence, high-content cytometry, 24 h. 410,000 tested, 0.2% active. Potency, µM (series often up to 76.6 µM), inactives show at the top dose activation (PINK1 increase), most hits filed as activators. AID 624263; active = well fitted activation curve with a large enough effect; inconclusive = small, poorly fitted or top-dose-only effect; cell line not stated here; note: % of control where 0% means no effect; nearly all actives have a fitted effect of over 65% in size
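Measures PINK1 amount and localization on or inside mitochondria by immunofluorescence. Stable cells get compounds at 5 concentrations for 24 hours before fixation and staining; CCCP controls included.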
HTT aggregate: inhibitors of mutant huntingtin aggregate formation in PC12 cells; Potency, µM (series often up to 46.1 µM), for inactives: at the top dose activity change, negative = inhibition, usual class: inhibitors; PC12 HttQ103-GFP aggregates, Acumen cytometry, 40 h; 220,000 tested, 1.1% active; note: % is set by controls: 0 for no effect and ±100 for the full control effect; nearly all actives have a fitted effect of over 60% in size
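Compounds (qHTS titration) were added to PC12 cells expressing an ecdysone-driven HTT exon 1 Q103–GFP fusion after induction with 100 nM tebufenozide. Aggregate formation was measured as GFP objects in cell lysates.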
Anesthetic bind: binds horse apoferritin like a general anesthetic | 350,000 tested, 0.074% active | apoferritin/1-aminoanthracene competitive binding, fluorescence | AID 485281 | P02791 | Potency, µM (highest dose often 77.5 µM), for inactives: at the highest dose activity change, negative = displacement, hits mostly inhibitors; note: % is set by controls: 0 for no effect and ±100 for the full control effect; nearly all actives have a fitted effect of over 20% in size
Target sequence (P02791 2-175 limits assumed): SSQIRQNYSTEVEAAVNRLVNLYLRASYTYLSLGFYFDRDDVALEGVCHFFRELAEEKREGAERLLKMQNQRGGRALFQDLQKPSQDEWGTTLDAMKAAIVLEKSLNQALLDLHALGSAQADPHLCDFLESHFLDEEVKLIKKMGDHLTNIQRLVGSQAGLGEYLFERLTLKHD
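Horse-spleen apoferritin (10 uM) was mixed with 50% saturated 1-aminoanthracene in PBS, exposed to compounds for 10 min at room temperature, and read for fluorescence (ex 380 nm, em 535 nm). Competitive displacement was fitted with a four-parameter Hill equation.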
Epigenetic derep: regulators of epigenetic silencing causing reporter derepression in mouse cells; 280,000 tested, 0.2% active; Potency, µM (doses to about 53.9 µM), without a hit: at the top dose GFP activation, actives largely listed as activators; murine LDR cells, GFP reporter derepression, 30 h; note: % of control where 0% means no effect; nearly all actives have a fitted effect of over 60% in size
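Reporter derepression read as number of fluorescent GFP-positive objects, 20-120 um in size, counted by laser-scanning cytometer. Mouse LDR line with an epigenetically silenced CMV-GFP locus; compound incubation 30 h, 37 C.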
HTT ATP protect: Huntington cell model cytoprotection by ATP luminescence. AID 1471. PC12 HTT-Q103 induced, cytoprotection, ATP luminescence, 40 h. Potency, µM (highest dose often 56.4 µM), inactives show cytoprotection (ATP increase), hits mostly activators. 230,000 tested, 0.14% active; note: % of control where 0% means no effect; nearly all actives have a fitted effect of over 45% in size
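PC12 cells stably carrying ecdysone-inducible Htt exon 1 (Q103)–GFP were induced with 100 nM tebufenozide (final) alongside library compounds in a dose series. Cytoprotection was scored as retained ATP by ATPlite luminescence.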
PTAP TSG101 blk: blocks PTAP/TSG101 interaction to inhibit HIV-1 budding. Q99816. Fluorescence polarization, FITC-PTAP peptide / Tsg101 binding. Potency, µM (series often up to 115 µM), for the others: at the top dose activity change, negative = inhibition, hits mostly inhibitors. 340,000 tested, under 10 active. AID 493005; active = well fitted inhibition curve with a large enough effect in the main read-out, with a control signal flat, not every such curve was filed as active; inconclusive = small, poorly fitted or top-dose-only effect, or effect the other way, or a change in a side signal; inactive = no such curve, though single readings can be large or run the other way; note: % of control where 0% means no effect
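Fluorescence anisotropy tracks displacement of a FITC-tagged PTAP peptide (50 nM) from the Tsg101 binding domain (10 uM), following a 20 min room-temperature incubation at pH 7.5.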
Starred values were filed as active, the others as inactive; ? = inconclusive; / = not tested or not shown; [ ] = dose if it differs, or a comment. Unless noted, calls come from the whole dose curve; as a rule, active = well fitted curve in the direction sought with a large enough effect; inconclusive = small, poorly fitted or top-dose-only effect, or another doubt; inactive = no such curve, though single readings can be large; an effect the other way counts as inactive or inconclusive. Potency is the fitted concentration of half-maximal effect.

SMILES	PINK1 modulator	HTT aggregate	Anesthetic bind	Epigenetic derep	HTT ATP protect	PTAP TSG101 blk
Clc1ccc(-n2cccc2CN2CCc3nnc(Cc4ccccc4)n3CC2)nc1	0%	/	/	/	/	/
C=CCN1C(C(=O)c2ccccc2)=C(OC(=O)COc2ccccc2)c2ccccc2S1(=O)=O	0%	13µM*	10%	-3%	18%[10 µM]	-1%
COc1ccc(C(=O)/C(=C\c2ccco2)N2C=CC=CC2=C(C#N)C#N)cc1	-2%	6.3µM*	?	1%	?	-7%
CC(NC(=O)/C(=C/c1ccc(OC(F)F)cc1)c1ccccc1)c1ccccc1 (centres undefined)	45µM*	?	-20%	-1%	5%[10 µM]	-4%
c1cc2c(cc1-c1cnc3n1CCC3)OCCO2	/	25µM*	-15%	-1%	26%	-11%
CCOC(=O)c1c(/N=C/N(C)C)sc(/C=N/Nc2ccccc2)c1-c1ccccc1	-1%	-13%	-14%	10µM*	/	-5%
Cc1cc(C(=O)N(Cc2cc3cc4c(cc3nc2N2CCOCC2)CCC4)CC2CCCO2)c(=O)[nH]c1C (centres undefined)	0%	/	/	/	/	/
Cc1cc2c(c(-c3ccc(Cl)cc3)c1)OC(CNC(=O)CCC(=O)N(C)C)C2 (centres undefined)	1%	/	/	/	/	/
COc1ccc(N/N=C(\C#N)C(=N)SCc2ccccc2)cc1	0%	7.9µM*	?	-1%	?	1%
COc1ccc(N2CCN(C(=O)c3cc(NC(C)=O)c4c(c3)ncn4CCc3ccccn3)CC2)cc1	0%	/	/	/	/	/
CCCCN(CC)CCCNC(=S)Nc1ccc2nc(N3CCN(C)CC3)cc(C)c2c1	2%	28µM*	0%	2%	-9%	-1%
COc1ccc(NC(=O)Nc2cnccn2)c(OC)c1	-1%	/	-5%	/	/	0%
C/C(=N\NC(N)=O)c1cccc(Cl)c1	-2%	18%	1%	-1%	-4%[10 µM]	-2%
C=CCCC(=O)Nc1nc(C)c(-c2csc(Nc3cc(OC)ccc3OC)n2)s1	4%	10µM*	-14%	-1%	-106%	-5%
Oc1ccc(N2CCN(c3ncnc4sc5c(c34)CCC5)CC2)cc1	0%	11µM*	?	-1%	6%[10 µM]	-3%
CC(=O)c1ccccc1S(=O)(=O)N1CCN(c2nc(-c3cccs3)nc3ccccc23)CC1	0%	/	/	/	/	/
CCC(C)Cn1c(COc2ccc(OC)cc2)nc2ccccc21 (centres undefined)	-2%	/	-8%	8%	/	/
CCN(CC)S(=O)(=O)c1ccc(C)c(NC(=S)Nc2cccc(S(=O)(=O)N3CCCCCC3)c2)c1	25µM*	-5%	?	7%	-51%[10 µM]	-1%
CC1CN(S(=O)(=O)c2ccc(C(=O)Nc3nnc(-c4ccccn4)o3)cc2)CC(C)O1 (centres undefined)	2%	-8%	1%	5%	-23%	-4%
COc1ccc(NS(=O)(=O)c2ccc(N/N=C/c3ccc(N4CCOCC4)cc3)c([N+](=O)[O-])c2)cc1	8%	2µM*	-3%	-3%	/	1%
CCCCC/C=C/C=C1/C(=O)C=C[C@@H]1C/C=C\CCCC(=O)O	/	/	0%	?	?	/
CCCn1nc(NC(=O)c2cccc(Cl)c2)c2cc3cccc(C)c3nc21	0%	/	-10%	16µM*	/	/
CSc1nnc(CCNC(=O)c2ccccc2C(F)(F)F)n1-c1ccc(F)cc1	0%	/	/	/	/	/
COc1cc(NC(=O)Cn2c(=O)ccc3cc(S(=O)(=O)N4CCCC4)ccc32)cc(OC)c1	-5%	/	8%	1%	/	/
O=C(O)/C=C/c1ccc2noc(-c3ccccc3)c2c1	-1%	4µM*	-6%	0%	-24%	0%
Cc1nn2c(NCc3ccccn3)cc(C(C)(C)C)nc2c1-c1ccccc1	18µM*	-6%[9.22 µM]	-4%	-1%	-1%[10 µM]	-4%
Nc1c(C(=O)c2ccccc2)sc2nsc(SCCN3CCCC3)c12	0%	20%[9.22 µM]	-8%	?	31%[10 µM]	?
COc1ccccc1CCc1nc2ccccc2n1C1CCN(C(=O)c2cc(C)nn2C)CC1	-1%	/	/	/	/	/
